These results are taken from publication PMC5540273 (PLoS ONE, 2017).

Details in all cases: concentration: 1 μM, replicates: in singlicate; n = 1
Test [1] has as its system PIK3C2G.
Test [2] deals with PIK3CA.
Test [3] concerns PIK3CB.
Test [4] concerns PIK3CD.
Test [5] concerns PIK3CG.
Test [6] concerns T1, PIK4CB.
T1 construct: gene PI4KB

For test [7], the system named is PIKFYVE.
Test [8] relates to PIM1.
In test [9] the test system is PIM2.
Test [10] deals with PIM3.
Test [11] concerns PIP5K1A.
Test [12] relates to PIP5K1C.
The test system of test [13] is PIP5K2B.
Test [14] concerns T2, PIP5K2C.
T2 construct: gene PIP4K2C

The test system of test [15] is T3, PKAC-alpha.
T3 construct: gene PRKACA

In test [16] the test system is T4, PKAC-beta.
T4 construct: gene PRKACB

In test [17] the test system is PKMYT1.
For test [18], the system named is PKN1.
For test [19], the system named is PKN2.
Test [20] relates to PLK1.
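Note: KINOMEscan kinase panel screen.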

For `CN(C)c1ncnc2nc[nH]c12` [SKF-31736], the “%Inh” value in test [1] is reported as 0%; in test [2] it was 13%; in test [3], 0%; in [4], 0%; in [5], 8%; in [6], 1%. For the same molecule, the “%Inh” value is reported as 21% in test [7]; 5% in [8]; 0% in test [9]; 8% in test [10]; 0% in test [11]; 0% in test [12]. For the same molecule, the “%Inh” value is 0% in test [13]; 10% in test [14]; 0% in [15]; 0% in test [16]; 4% in [17]; 0% in [18]. Also, the “%Inh” value came to 1% in test [19] and 12% in test [20].

Regarding `O=C(Nc1n[nH]c2nc(-c3ccccc3)ccc12)C1CC1` [SB-708999], the “%Inh” value in [1] is 9%; in [2], 11%; in [3], 0%; in test [4], 41%; in test [5], 5%; in test [6] it was 0%. For the same molecule, the “%Inh” value in [7] is recorded as 28%; in test [8], 0%; in test [9], 16%; in test [10], 0%; in test [11], 46%; in [12], 84%. For the same molecule, the “%Inh” value in test [13] turned out to be 12%; in test [14] it was 34%; in test [15] it was 4%; in test [16], 0%; in [17] it was 0%; in test [18], 11%. Further, the “%Inh” value in test [19] was determined as 0%; in [20], 16%.

For the molecule `COC(=O)Nc1nc2ccc(Oc3ccc(CC(=O)Nc4cc(C(F)(F)F)ccc4F)cc3)cc2[nH]1` [GW680903], the “%Inh” value in test [1], in test [2], in test [3], in [4], in test [5] and in [6] was 0% throughout. In addition, the “%Inh” value was 5% in [7]; 19% in test [8]; 0% in [9]; 0% in test [10]; 7% in test [11]; 37% in test [12]. Besides, the “%Inh” value stood at 2% in test [13]; 31% in test [14]; 0% in test [15]; 0% in test [16]; 0% in [17]; 0% in test [18]. Further, the “%Inh” value in test [19] and in [20] was 0% throughout.

In the case of `CCOc1nccc(-c2c(-c3ccc(F)cc3)ncn2C2CCNCC2)n1` [SB-249175], the “%Inh” value in test [1] stood at 1%; in test [2], 9%; in test [3] it was 0%; in test [4] it was 18%; in test [5], 45%; in test [6], 3%. Also, the “%Inh” value in [7] amounted to 7%; in test [8], 0%; in test [9], 3%; in [10] it was 5%; in test [11] it was 0%; in [12], 14%. The “%Inh” value is recorded as 0% in test [13]; 21% in [14]; 11% in [15]; 25% in test [16]; 23% in test [17]; 6% in test [18]. For the same molecule, the “%Inh” value was 18% in test [19] and 9% in test [20].

With `Cc1nn2c(=O)cc(N3CCO[C@H](C)C3)nc2n1Cc1cccc(Cl)c1Cl` [GSK2373693], the “%Inh” value is reported as 89% in test [1]; 23% in test [2]; 0% in test [3]; 100% in test [4]; 94% in test [5]; 11% in [6]. The “%Inh” value was found to be 8% in [7]; 10% in [8]; 0% in test [9]; 0% in [10]; 0% in [11]; 83% in test [12]. In addition, the “%Inh” value turned out to be 4% in test [13]; 0% in [14]; 23% in [15]; 14% in test [16]; 62% in test [17]; 43% in test [18]. Also, the “%Inh” value in [19] and in test [20] was 0% throughout.

`Cl.Cl.NC(CNC(=O)c1cc(Br)c(-c2ccnc3[nH]ccc23)s1)c1ccccc1` (centres unmarked) [GSK1322949]: the “%Inh” value came out at 0% in test [1]; 1% in test [2]; 0% in test [3]; 0% in test [4]; 22% in test [5]; 0% in test [6]. Besides, the “%Inh” value in [7] amounted to 0%; in test [8] it was 40%; in test [9] it was 0%; in test [10] it was 34%; in test [11], 74%; in test [12] it was 85%. For the same molecule, the “%Inh” value in test [13] stood at 86%; in test [14], 57%; in [15] it was 98.4%; in test [16], 97.2%; in test [17] it was 16%; in [18], 14%. The “%Inh” value in test [19] is on record as 33%; in test [20] it was 15%.

Consider `CCn1cnc2c(NCc3ccccc3)ncnc21` [SKF-96418], for which the “%Inh” value in [1] is on record as 0%; in [2], 0%; in test [3], 0%; in test [4] it was 0%; in test [5], 0%; in test [6], 4%. Further, the “%Inh” value in [7] is 23%; in test [8], 21%; in test [9], 0%; in test [10], 0%; in [11], 21%; in [12], 22%. Also, the “%Inh” value in test [13], in test [14], in test [15], in test [16], in test [17] and in test [18] was 0% each time. Moreover, the “%Inh” value in test [19] came out at 0%; in [20], 14%.

Regarding `CS(=O)(=O)c1cccc(CNc2nc(Nc3ccc4c(c3)CCC(=O)N4)ncc2C(F)(F)F)c1`, the “%Inh” value in test [1] was found to be 9%; in [2], 0%; in test [3] it was 3%; in [4], 0%; in [5], 0%; in [6], 0%. The “%Inh” value was 28% in [7]; 10% in [8]; 0% in [9]; 32% in test [10]; 61% in [11]; 58% in test [12]. Besides, the “%Inh” value is 59% in test [13]; 69% in test [14]; 0% in test [15]; 0% in test [16]; 0% in test [17]; 49% in [18]. Moreover, the “%Inh” value in test [19] came out at 2%; in [20], 0%.

For `Cn1cc(-c2ccc3c(c2)CCN3C(=O)Cc2cc(F)cc(C(F)(F)F)c2)c2c(N)ncnc21` [GSK2635225], the “%Inh” value came to 47% in test [1]; 0% in [2]; 8% in test [3]; 0% in test [4]; 0% in test [5]; 0% in test [6]. Besides, the “%Inh” value in test [7] was found to be 0%; in [8], 2%; in test [9], 0%; in test [10], 6%; in [11], 27%; in test [12] it was 28%. Also, the “%Inh” value in [13] is given as 2%; in test [14], 15%; in test [15], 6%; in test [16], 0%; in [17], 0%; in test [18], 6%. Moreover, the “%Inh” value in test [19] was 0%; in test [20], 8%.

Consider `CCNC(=O)/C=C/c1n[nH]c2cc(Sc3ccccc3C(=O)NC)ccc12`, for which the “%Inh” value in test [1] is given as 1%; in test [2] it was 13%; in test [3], 21%; in test [4] it was 0%; in [5], 36%; in [6], 0%. The “%Inh” value is reported as 1% in test [7]; 35% in test [8]; 5% in test [9]; 0% in [10]; 0% in [11]; 0% in test [12]. In addition, the “%Inh” value in test [13] is given as 33%; in test [14], 0%; in test [15], 4%; in test [16], 21%; in [17] it was 30%; in test [18], 0%. Further, the “%Inh” value in test [19] was determined as 17%; in test [20], 0%.

Turning to `COc1cccc(C2=C(Nc3cccc(O)c3)C(=O)NC2=O)c1` [SB-390771], the “%Inh” value in [1] came to 0%; in test [2], 0%; in [3], 0%; in test [4], 0%; in test [5], 0%; in test [6], 10%. Besides, the “%Inh” value in [7] was found to be 0%; in test [8] it was 26%; in [9], 0%; in [10], 0%; in test [11] it was 0%; in test [12] it was 39%. Moreover, the “%Inh” value amounted to 14% in test [13]; 38% in test [14]; 0% in [15]; 0% in test [16]; 9% in test [17]; 100% in test [18]. Also, the “%Inh” value in test [19] and in test [20] was 0% throughout.

`COc1cccc(CC(=O)N2CCc3cc(-c4cn(C)c5ncnc(N)c45)ccc32)c1` [GSK2608899]: the “%Inh” value in test [1] is 0%; in test [2], 6%; in test [3] it was 14%; in test [4], 0%; in test [5] it was 27%; in [6], 0%. Also, the “%Inh” value in test [7] was 0%; in [8] it was 19%; in test [9], 0%; in [10], 2%; in [11], 0%; in test [12], 10%. The “%Inh” value in test [13] is 34%; in test [14] it was 0%; in [15], 4%; in test [16], 12%; in test [17] it was 10%; in test [18] it was 19%. Moreover, the “%Inh” value in test [19] worked out at 0%; in test [20] it was 9%.

Consider `O=C(O)C(F)(F)F.O=c1[nH]ccc2nc(N[C@@H]3CCNC3)nc(Nc3cc(Cl)cc(Cl)c3)c12` [GSK2188764], for which the “%Inh” value in [1] is reported as 18%; in test [2], 7%; in test [3], 25%; in test [4], 43%; in test [5], 53%; in test [6] it was 56%. Also, the “%Inh” value in [7] was 20%; in [8], 44%; in [9], 0%; in test [10], 66%; in [11] it was 75%; in [12], 75%. Moreover, the “%Inh” value in test [13] is recorded as 86%; in [14], 85%; in test [15], 20%; in [16], 35%; in test [17], 8%; in test [18] it was 83%. Further, the “%Inh” value in test [19] and in test [20] was 81% each time.

For the molecule `Nc1cccc(-c2ccc3c(N)n[nH]c3c2)c1` [GSK2193613], the “%Inh” value in test [1] stood at 0%; in test [2], 0%; in test [3] it was 40%; in test [4] it was 2%; in test [5] it was 0%; in test [6] it was 0%. The “%Inh” value in [7] was found to be 0%; in test [8], 11%; in test [9], 0%; in [10], 0%; in test [11], 0%; in test [12], 28%. The “%Inh” value in test [13] worked out at 0%; in test [14], 16%; in [15], 0%; in test [16], 4%; in [17], 8%; in test [18], 0%. Besides, the “%Inh” value in test [19] and in [20] was 0% throughout.

For `COc1cccc2c(-c3ccncc3)c(-c3ccc(F)cc3)nn12` [GW468513], the “%Inh” value in test [1] is 0%; in [2], 0%; in [3], 0%; in [4], 11%; in test [5], 0%; in test [6], 0%. Moreover, the “%Inh” value in [7] worked out at 0%; in [8], 9%; in [9], 0%; in test [10], 0%; in test [11], 0%; in [12], 64%. Moreover, the “%Inh” value in test [13] is 6%; in [14] it was 26%; in test [15], 23%; in test [16] it was 31%; in test [17], 0%; in test [18], 6%. In addition, the “%Inh” value in [19] and in test [20] was 0% throughout.

`Cc1cc(-c2c(-c3ccc(F)cc3)ncn2CCCN2CCOCC2)nc(N)n1` [SB-222517]: the “%Inh” value turned out to be 20% in test [1]; 23% in test [2]; 0% in [3]; 0% in [4]; 36% in [5]; 46% in [6]. In addition, the “%Inh” value in test [7] was 0%; in test [8], 11%; in test [9], 26%; in [10], 15%; in test [11], 0%; in [12], 0%. The “%Inh” value in [13] is reported as 0%; in [14], 0%; in test [15] it was 26%; in test [16], 16%; in [17], 4%; in [18] it was 0%. Besides, the “%Inh” value in test [19] was 10%; in test [20], 12%.
